Measurements: PubChem BioAssay AID1700 (The Scripps Research Institute Molecular Screening Center, 2009)
The whole screen tested about 290,000 compounds, of which about 670 (0.23%) were called active. The sample as a whole holds a higher share of actives than the screen did. Unmarked numbers belong to inactive results.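 Rule for the calls: active = inhibition above a per-plate limit of that plate's mean compound inhibition plus 3 SD (cut at about 60% in these data); inactive = the rest.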

Test: suppression of KLF5 promoter-driven luciferase – DLD-1 cells, luminescence, primary screen (AID 1700);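 note: 0% = DMSO wells and 100% = LY294002 at 200 µM; higher means less KLF5 promoter-driven luciferase light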
Conditions: DLD-1 KLF5 promoter-luciferase reporter, at 5 µM, hits give high values

Row | SMILES | inhibition
1 | CCCCCCCCCCCCn1ccc(=N)cc1 | 75.9% (active)
2 | CCN(CC)c1ccc([N+](=O)[O-])c2cccnc12 | -21%
3 | O=C1NC(=O)C(CCc2ccccn2)(Cc2cccc(Cl)c2Cl)C(=O)N1c1ccc(Br)cc1 (stereo not given) | -5.72%
4 | COc1cc2nc(N3CCN(C(=O)[C@@H]4CCCO4)CC3)nc(N)c2cc1OC | -16.5%
5 | COc1ccc(N2C(=O)/C(=C/c3ccco3)C(=O)NC2=S)cc1 | -5.05%
